# Active and inactive are the calls of the source. The calls were made as follows: active = hit-call score of the fitted dose curve at least 0.9, where 1 is the maximum; inactive = score below 0.9.
# Read-out: E-selectin (Homo sapiens) (UniProt P16581)
# Experiment: BSK_LPS_Eselectin: BioMAP Diversity Plus: LPS Assay for Eselectin Biomarker Activity (AID 2283077)
# Conditions: primary human HUVEC with PBMC; actives raise or lower the signal
# Experimental: BSK_LPS is a cell-based, multiplexed-readout assay that uses umbilical vein endothelium and peripheral blood mononuclear cells, a human vascular primary cell co-culture, with measurements taken at 24 hours after chemical dosing in a 96-well plate.BSK_LPS_Eselectin is an assay component measured in the BSK_LPS assay. It measures E-selectin antibody related to regulation of gene expression using ELISA technology.Data from the assay component BSK_LPS_Eselectin was analyzed into 1 assay endpoint. This assay endpoint, BSK_LPS_Eselectin, was analyzed with bidirectional fitting relative to DMSO as the negative control and baseline of activity. Using a type of binding reporter, gain or loss-of-signal activity can be used to understand changes in the signaling as they relate to the gene SELE. Furthermore, this assay endpoint can be referred to as a primary readout, because this assay has produced multiple assay endpoints where this one serves a signaling function. To generalize the intended target to other relatable targets, this assay endpoint is annotated to the cell adhesion molecules intended target family, where the subfamily is selectins.
# The levels of cell surface (or secreted, indicated by the prefix "s") biomarker endpoints were measured by ELISA. Overt cytotoxicity to cells in confluent adherent cultures (all systems other than the BT system) was assessed by measuring total protein levels using sulforhodamine B (SRB) staining in parallel cultures at the time of biomarker measurements, indicated as SRB endpoints. For proliferation assays for adherent cell types, individual cell types are cultured at sub-confluence and relative cell numbers quantified by SRB staining at time points optimized for each system (48 h: 3C and CASM3C systems; 72 h: BT and HDF3CGF systems; 96 h: SAg system). SRB was performed by staining cells with 0.1% SRB after fixation with 10% TCA and reading wells at 560 nm.Viability and proliferation of PBMC (T cells) was quantified by Alamar Blue reduction for the SAg and BT systems. For PBMC viability (referred to as PBMC Cytotoxicity within the assay endpoint names), cells were plated (75,000/well in a 96-well plate) and then chemical samples added for 1 h before addition of activators, SEB and TSST-1 (20 ng/mL final concentration each). Cells were incubated for 90 h. Then, Alamar Blue (20 uL/well) (Invitrogen, Cat DAL1100) was added for 6 h, and the plates were read with a fluorescence microplate reader at 546/580 nm (excitation/emission). For PBMC proliferation, cells were plated and activated as above but incubated for only 16 h prior to addition of Alamar Blue. Plates were read after 6 h.
# Chain of E-selectin (Homo sapiens) (P16581 whole entry, looked up): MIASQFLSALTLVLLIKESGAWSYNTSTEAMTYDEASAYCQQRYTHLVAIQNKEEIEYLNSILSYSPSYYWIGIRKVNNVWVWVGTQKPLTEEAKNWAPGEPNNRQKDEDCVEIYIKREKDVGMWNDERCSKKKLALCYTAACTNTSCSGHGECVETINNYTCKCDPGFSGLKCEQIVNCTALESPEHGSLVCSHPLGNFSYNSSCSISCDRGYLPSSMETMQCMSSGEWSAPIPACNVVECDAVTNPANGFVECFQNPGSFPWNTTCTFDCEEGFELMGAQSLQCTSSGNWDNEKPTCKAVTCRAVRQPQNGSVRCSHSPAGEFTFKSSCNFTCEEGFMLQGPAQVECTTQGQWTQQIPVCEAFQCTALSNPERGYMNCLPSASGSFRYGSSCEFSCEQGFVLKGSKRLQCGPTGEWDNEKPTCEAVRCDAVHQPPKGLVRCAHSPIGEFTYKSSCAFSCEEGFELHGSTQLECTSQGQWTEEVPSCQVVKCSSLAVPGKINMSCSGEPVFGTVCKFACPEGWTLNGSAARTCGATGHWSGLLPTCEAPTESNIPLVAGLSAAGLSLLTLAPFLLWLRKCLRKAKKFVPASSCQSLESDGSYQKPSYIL
SMILES,outcome,AC50
O=C(O)C(Cl)(Cl)Cl,inactive,–
Oc1c(I)cc(I)cc1I,–,27.6 µM (active)
CC(C)CCCCCCOC(=O)c1ccccc1C(=O)OCCCCCCC(C)C,inactive,–
CN(C)N=O,inactive,–
O=C(Nc1ccc2[nH]ccc2c1)c1cc2cc(F)ccc2n1Cc1cccc(F)c1,–,12.4 µM (active)
BrCCBr,inactive,–
CC12CC1(C)C(=O)N(c1cc(Cl)cc(Cl)c1)C2=O (stereo not given),inactive,–
O=C(OC1CCCCC1)c1ccccc1C(=O)OC1CCCCC1,–,20.9 µM (active)
Nc1cccc2ccccc12,inactive,–
Oc1ccc(-c2ccccc2)cc1,inactive,–
CCOC(=O)/C=C(C)/C=C/C[C@@H](C)CCCC(C)C,–,34.8 µM (active)
CCOP(=S)(OCC)SCCS(=O)(=O)CC,inactive,–
O=C(O)CCC(F)(C(F)(F)F)C(F)(F)F,inactive,–
C=C(C)C(=O)[O][Sn]([CH2]CCC)([CH2]CCC)[CH2]CCC,–,0.148 µM (active)
Cc1ccccc1N,inactive,–
COP(=S)(OC)Oc1ccc(Sc2ccc(OP(=S)(OC)OC)cc2)cc1,inactive,–
O=[N+]([O-])c1ccc2c3c(cccc13)CC2,inactive,–
NC(=O)O,inactive,–
Nc1ncc([N+](=O)[O-])s1,inactive,–
CCSC(C)CC1CC(=O)C(C(CC)=NOC/C=C/Cl)=C(O)C1 (stereo not given),inactive,–

SMILES,outcome,AC50
Nc1ccc(-c2ccc(N)c(Cl)c2)cc1Cl,inactive,–
CCCCC(CC)CO[N+](=O)[O-] (stereo not given),inactive,–
C=CC(=O)OCCCCCC(C)C,inactive,–
O=C(O)C(F)(F)C(F)(F)C(F)(F)C(F)(F)C(F)(F)C(F)(F)C(F)(F)C(F)(F)C(F)(F)C(F)(F)F,inactive,–
OCc1ccco1,inactive,–
CCN1CCC2(CC1)COc1cc3c(cc12)N(C(=O)c1ccc(-c2ccc(-c4nnc(C)o4)cc2C)cc1)CC3,–,29.3 µM (active)
CCOP(=S)(OCC)Oc1ccc(S(C)=O)cc1 (stereo not given),inactive,–
CC(=O)C(Cl)C(=O)N(C)C (stereo not given),–,15.4 µM (active)
O=C1C2(Cl)C3(Cl)C4(Cl)C(Cl)(Cl)C5(Cl)C3(Cl)C1(Cl)C5(Cl)C24Cl (stereo not given),–,11.1 µM (active)
CC(C)(C)CC(C)(C)c1ccc(O)cc1,–,11.7 µM (active)
C(=NC1CCCCC1)=NC1CCCCC1,–,34.9 µM (active)
O=S(=O)(c1ccc(Cl)cc1)c1ccc(Cl)cc1,inactive,–
ClCC(Cl)CCl,inactive,–
CC(C)(OO)c1ccccc1,inactive,–
COP(=S)(OC)Oc1c(Cl)cc(C)cc1Cl,inactive,–
CC(C)(C)c1cc(O)ccc1O,–,12.4 µM (active)
C[C@]12CCC(=O)C[C@@H]1CC[C@@H]1[C@@H]2CC[C@]2(C)[C@@H](O)CC[C@@H]12,–,28.1 µM (active)
O=Cc1cccc(Oc2ccccc2)c1,inactive,–
COC(=O)c1sccc1S(=O)(=O)NC(=O)Nc1nc(C)nc(OC)n1,inactive,–
ClC(Cl)=C(Cl)C(Cl)=C(Cl)Cl,inactive,–

# From PubChem BioAssay (EPA / NIEHS)
